Bioassay records as filed in PubChem.
An excerpt weighted towards active compounds, which were near 17% of everything screened.
TDP1 cell noCPT = qHTS for Inhibitors of human tyrosyl-DNA phosphodiesterase 1 (TDP1): qHTS in cells in absence of CPT; DT40 Tdp1-/- hTDP1 cells, no CPT, ATP luminescence, 48 h; Potency, µM (top dose mostly 46.2 µM), without a hit: at the top dose activity change, negative = growth inhibition, usual class: inhibitors; 15% of 420,000 active; AID 686978, 2013; note: % is set by controls: 0 for no effect and ±100 for the full control effect; nearly all actives have a fitted effect of over 55% in size
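A cellular qHTS used chicken DT40 cells lacking endogenous Tdp1 but carrying stably transfected human TDP1. Compounds were applied without camptothecin, and cell growth kinetics were judged by ATP-dependent luminescence after ≥48 hr.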
TGFb SMAD3 inh = blocks TGF-b signaling; Potency, µM (series often up to 46.1 µM), without a hit: top-dose activity, negative = inhibition, usual class: inhibitors; 1.2% of 410,000 active; HepG2 CAGA-GFP TGF-b/SMAD3 reporter, GFP fluorescence, 18 h; TGF-beta stimulated, 500 pg/mL final; note: % is set by controls: 0 for no effect and ±100 for the full control effect; nearly all actives have a fitted effect of over 65% in size
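TGF-beta reporter screen: HEPG2 CAGA-GFP, 1% FBS, 500 pg/mL TGF-beta final, 18 h; per-cell GFP summed per well; curves fitted and categorized by class.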
HT1080 IDH1KD tx = toxicity to HT-1080 IDH1 knockdown cells (counter line). HT-1080 IDH1 knockdown viability, ATP luminescence, 48 h. Potency, µM (highest dose often 46.1 µM), for inactives: at the highest dose activity, negative = toxicity, hits mostly cytotoxic. 2% of 360,000 active. AID 686971;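 note: 0% = DMSO wells and -100% = cell-free medium wells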
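In this qHTS, HT-1080 cells depleted of IDH1 are exposed for 48 h at 37 °C to compound titrations. Toxicity is scored from CellTiter-Glo luminescence, with DMSO as full viability and medium alone as none.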
HepG2 tox = counter-screen for TGF-b inhibitors: cytotoxicity in HepG2 cells. Potency, µM (highest dose often 46.1 µM), for inactives: top-dose activity change, negative = cytotoxicity, usual class: cytotoxic. HepG2 CAGA-GFP viability, ATP luminescence, 18 h. AID 588856. 0.76% of 410,000 active
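CellTiter-Glo luminescence gave cytotoxicity after 18 hours at 37 degrees C. The cells were HepG2 CAGA-GFP in 1% FBS DMEM, stimulated with 500 pg/mL TGF-beta after compound addition. %Activity was normalised to no-cell wells (complete cell-killing) and DMSO (no toxicity), and curves were fitted and classified.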
TDP1 cell CPT = DT40-hTDP1 cell growth loss with CPT; Potency, µM (top dose mostly 46.2 µM), inactives show at the highest dose activity change, negative = growth inhibition, usual class: inhibitors; 12% of 420,000 active; AID 686979; chicken DT40 Tdp1-/-;hTDP1 cells + 20 nM CPT, ATP luminescence, 48 h; note: % is set by controls: 0 for no effect and ±100 for the full control effect; nearly all actives have a fitted effect of over 55% in size
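Cell growth measured by CellTiter-Glo luminescence after a minimum 48 h, 37 C compound exposure with 20 nM CPT in Tdp1-knockout DT40 cells stably expressing hTDP1, seeded 400/well; qHTS titration format.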
HT1080-NT tox = kills 2HG-producing HT-1080-NT fibrosarcoma cells; HT-1080-NT fibrosarcoma viability, CellTiter-Glo ATP luminescence, 48 h; Potency, µM (series often up to 46.1 µM), inactives show top-dose activity, negative = less viability, most hits filed as cytotoxic; 1.6% of 360,000 active;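 note: NT is the 2HG producing partner of a matched IDH1 knockdown line; 0% = DMSO-treated cells and -100% = media-only wells without cells; nearly all actives have a fitted effect of over 55% in size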
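Read-out is CellTiter-Glo luminescence after 10 minutes at room temperature, following 48 hours' compound treatment of HT-1080-NT cells (750 cells/well, RPMI, 5% FBS, 37 degrees C).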
Starred values were filed as active, the others as inactive; u = inconclusive; x = not tested or not shown; ! = a repeat was not active; [ ] = remark or other dose. Calls come from the whole dose curve; as a rule, active = well fitted curve in the direction sought with a large enough effect; inconclusive = small, poorly fitted or top-dose-only effect, or another doubt; inactive = no such curve, though single readings can be large; an effect the other way counts as inactive or inconclusive. Potency is the fitted concentration of half-maximal effect.

SMILES	TDP1 cell noCPT	TGFb SMAD3 inh	HT1080 IDH1KD tx	HepG2 tox	TDP1 cell CPT	HT1080-NT tox
O=C(NCCc1csc(-c2ccc(Cl)cc2)n1)c1ccco1	14.6µM*	-17.6%	u	-13.8%	u	u
COCCn1c(C)cc(O)c(C(c2ccc(Cl)cc2)N2CCN(c3ccccc3)CC2)c1=O (stereo unspecified)	-11.9%	-4.8%	x	9.2%	-11.6%	x
COc1ccccc1/C=C/C=N/NC(=O)c1ccccn1	-8.3%	9.3%	28.9%	2.0%	1.6%	u
CCC(=O)N1CCc2cc(S(=O)(=O)NCCC(=O)NCc3ccccc3OC)ccc21	-7.5%	1.0%	0.9%	-4.6%	-28.2%	2.0%
CC(C)C(=O)Nc1cccc(COc2ccc(CN(CCc3ccccc3)C(=O)OC(C)(C)C)cc2)c1	13µM*	-5.3%	-8.2%	-7.8%	25.9µM*	u
CCN1CCN(Cc2ccc(C(=O)Nc3ccc(C)c(NCc4cnc(NC(=O)OC)cn4)c3)cc2C(F)(F)F)CC1	-29.8%	-4.7%	0.1%	-10.8%	u	-5.7%
Cn1c2ccccc2c2nnc(SCC(=O)NC3CCCC3)nc21	u	6.2%	3.6%	7.8%	-1.9%	7.0%
CCC(C)NC(=O)Cc1c(C)c2cc3c(cc2oc1=O)OC(C)(C)CC3 (stereo unspecified)	14.6µM*	0.0%	-25.7%	-18.4%	u	-2.6%
O=S(=O)(c1cnc2ccccc2c1)N1CCN(c2nc(-c3cccs3)nc3ccccc23)CC1	-21.4%	x	19.7%	x	-25.8%	15.7%
O=C(CCC(=O)N1CC2CCCN2c2ccccc21)NCc1ccc(F)cc1 (stereo unspecified)	u	11.4%	x	-7.7%	u	x
CCc1nnc(NC(=O)CN2CCN(Cc3ccc(F)cc3)CC2)s1	-2.6%	14.0%	-0.1%	-2.4%	2.1%	0.2%
N#Cc1ccc(OCC(=O)NNC(=S)NC(=O)C2CC2)cc1	20.6µM*	6.5%	-18.8%	-2.1%	u	1.3%
Cn1c(O)c(N=NC(=O)c2ccco2)c2ccccc21	14.6µM*	1.5%	-13.3%	-0.5%	-0.3%	-5.0%
CCOc1ccccc1NC(=O)c1ccc(NC(=O)c2ccco2)cc1	16.4µM*	u	-5.7%	-7.4%	u	-8.3%
CCN(CCCNC(=O)CCc1nc(-c2ccc(OC)cc2)no1)c1cccc(C)c1	-75.6%	u	-23.1%	-1.6%	u	u
CC(=O)NCCc1c[nH]c2ccc(O)cc12	-18.3%	-1.1%	4.9%	4.5%	18.4µM*!	27.4%
Cc1cccn2c(=O)c3cc(S(=O)(=O)c4ccccc4)c(=N)n(CC4CCCO4)c3nc12 (stereo unspecified)	11.6µM*	39.0%	12.8%	20.3%	u	15.6%
Cc1cccc(C)c1OCc1nc2c3c(-c4ccccc4)c(-c4ccccc4)oc3ncn2n1	-11.4%	0.8%	x	1.4%	-4.4%	x
CC(C)n1ncc2c(C(=O)N3CCN(c4ccccc4)CC3)cc(-c3ccccc3)nc21	u	0.0%	u	-11.8%	u	-27.0%
C[C@@H]1[C@H](c2ccccc2)OCCS(=O)(=O)N1Cc1ccccc1Br	u	u	x	6.8%	u	x
CN(Cc1cnc2nc(N)nc(N)c2n1)c1ccc(C(=O)NC(CCC(=O)O)C(=O)O)cc1C(F)(F)F (stereo unspecified)	0.184µM*	-24.6%	0.146µM*	-62.6%	0.0291µM*	u
CCOC(=O)c1c(NC2=NS(=O)(=O)c3ccccc32)sc2c1CCC(C)C2 (stereo unspecified)	u	-7.0%	16.8%	-22.0%	u	15.0%
COc1ccc(C(=O)CC(=O)C(=O)Nc2cc(OC)c(OC)c(OC)c2)cc1	u	-1.9%	-1.6%	-6.0%	-21.8%	17.5%
CCOc1ccc(NC(=O)CN(C)C(=O)/C=C/c2ccco2)cc1OCC	1.2%	2.0%	0.3%	-2.6%	-9.9%	8.8%
Cc1cc(N)c(-n2cc3c(c2-c2ccc(Br)cc2)c(=O)n(C)c(=O)n3C)cc1C	13µM*	-5.2%	x	2.8%	16.4µM*	x
SMILES	TDP1 cell noCPT	TGFb SMAD3 inh	HT1080 IDH1KD tx	HepG2 tox	TDP1 cell CPT	HT1080-NT tox
O=c1c2cc(Br)ccc2nc(-c2ccccc2)n1O	u	-1.3%	-15.6%	-27.1%	-28.8%	-11.1%
CCc1cccc(C)c1NC(=S)NCc1cccn1C	u	-10.2%	8.9%	3.8%	20.6µM*	9.7%
Cc1ccc(S(=O)(=O)c2nnn3c2nc(NC(C)c2ccccc2)c2sccc23)cc1 (stereo unspecified)	u	43.9%	x	-23.0%	u	x
CCOc1cc(N2CCOCC2)c(OCC)cc1NC(=O)CCS(=O)(=O)c1ccc(Cl)cc1	1.84µM*	-6.0%	0.6%	-10.9%	4.11µM*	0.9%
COc1ccc(N2CCN(C(=O)c3cc(S(=O)(=O)N4CCC(C)CC4)cn3C)CC2)cc1	20.6µM*	u	x	-0.1%	23.1µM*	x
CCOc1ccccc1Nc1nc(-c2sc(NC(=O)c3ccco3)nc2C)cs1	14.6µM*	-11.5%	-11.0%	-21.3%	14.6µM*	1.9%
COC(=O)C1=CCCCC(O)=C1C(=O)OC	-3.4%	-11.5%	-0.8%	-3.6%	-2.5%	9.8%
O=C(Cc1ccc(N2CCNC2=O)cc1)N1CCCC(Nc2ccc(F)c(F)c2)C1 (stereo unspecified)	3.66µM*	-24.1%	2.91µM*	-1.1%	2.31µM*	3.26µM*
COc1cccc(-c2ccnc(-n3ncc(C(=O)N(C)CCc4ccccn4)c3C)n2)c1	-22.6%	x	x	x	17.0%	x
CC(O)(COc1ccccc1)c1ccc2c(c1)CN(Cc1ccccn1)CCO2 (stereo unspecified)	-20.1%	x	x	x	-1.3%[9.04 µM]	x
Fc1ccc(-c2noc3ncnc(NCC4CCN(Cc5ccc(Cl)cc5)CC4)c23)cc1	13µM*	u	x	-22.6%	u	x
Cc1cc(C)nc(NC(=O)c2c(F)c(F)c(F)c(C(=O)Nc3cc(C)cc(C)n3)c2F)c1	16.4µM*	u	-20.8%	-82.6%	u	-19.3%
COc1ccc(/C=C2\Sc3ccc(C(=O)N4CCCC4)cc3N(C)C2=O)cc1OC	u	-4.9%	-1.4%	-12.6%	6.6%	-22.2%
CCOC(=O)C1(CCc2ccccc2)CCN(Cc2nccn2CC)CC1	18.4µM*	u	u	-1.4%	u	u
